Assay results as given in PubChem BioAssay (NCATS).
Values without a mark were called inactive. A call without a number means that no potency is given here. For some assays here: Measured potencies and affinities stand elsewhere. Calls of active or inactive are those of the source.

How the values were obtained:
[1] = Ebola virus entry assay, green fluorescence channel
[2] = Ebola virus entry assay, blue channel fluorescence
[3] = Ebola virus entry assay, green fluorescence channel; remark: listed apart in the source
[4] = Ebola virus entry assay, ratio channel readout
[5] = Ebola virus entry assay, blue channel fluorescence; remark: listed apart in the source
[6] = Ebola virus entry assay, ratio channel
[7] = Ebola virus entry assay, green channel fluorescence
[8] = Ebola virus entry assay, reporter ratio channel; AC50: Channel type: primary unless noted; outcome: Channel type: primary unless noted
[9] = Ebola virus entry assay, blue channel (ratio component)
[10] = Ebola virus entry reporter assay, green channel fluorescence
[11] = Ebola virus entry cell assay, ratio channel
[12] = Ebola virus entry assay, blue channel fluorescence; remark: listed apart in the source
[13] = Immunotoxin (HA22) sensitization/mitigation study. Vehicle arm (PBS) (AID 1159510); settings: cancer cells viability with PBS vehicle (HA22 study); series mostly up to 46.1 µM; further: potency means the concentration at half of the fitted maximal effect
[14] = Immunotoxin (SS1P) sensitization/mitigation study. Vehicle arm (DMEM) (AID 1159513); settings: cell viability with vehicle (DMEM); series mostly up to 46.1 µM; further: potency means the concentration at half of the fitted maximal effect

| Compound | efficacy [1] [%] | outcome [2] | outcome [3] | outcome [4] | outcome [5] | outcome [6] | outcome [7] | outcome [8] | outcome [9] | outcome [10] | outcome [11] | AC50 [5] | AC50 [8] | outcome [12] | AC50 [1] | AC50 [3] | AC50 [6] | AC50 [11] | Potency [13] | Potency [14] |
| --- | --- | --- | --- | --- | --- | --- | --- | --- | --- | --- | --- | --- | --- | --- | --- | --- | --- | --- | --- | --- |
| Cc1ccc(S(=O)(=O)NC(=O)NN2CC3CCCC3C2)cc1 (configuration not stated) | -32.1 | inactive | inactive | inactive | inactive | inactive | inactive | inactive | inactive | inactive | inactive | – | – | – | – | – | – | – | – | – |
| CC[C@H](C)C(=O)O[C@H]1C[C@@H](C)C=C2C=C[C@H](C)[C@H](CC[C@@H]3C[C@@H](O)CC(=O)O3)[C@H]21 | 16.1 | inactive | inactive | inactive | inactive | inactive | inactive | inactive | inactive | – | inactive | – | – | – | – | – | – | – | – | – |
| CNC1(C)C2CCC(C2)C1(C)C (configuration not stated) | 20.8 | inactive | inactive | inactive | – | inactive | inactive | – | – | inactive | inactive | 39.8 µM (active) | 35.5 µM (active) | – | – | – | – | – | – | – |
| O=C1[C@H](CC[C@H](O)c2ccc(F)cc2)[C@@H](c2ccc(O)cc2)N1c1ccc(F)cc1 | -26.4 | inactive | inactive | inactive | – | inactive | inactive | – | – | inactive | inactive | 28.2 µM (active) | 28.2 µM (active) | inactive | – | – | – | – | – | – |
| CC[C@@]1(O)C(=O)OCc2c1cc1n(c2=O)Cc2cc3c(CN(C)C)c(O)ccc3nc2-1 | – | inactive | – | inactive | inactive | – | – | – | inactive | – | – | – | 7.94 µM (active) | inactive | 31.6 µM (active) | 7.94 µM (active) | 7.94 µM (active) | 5.62 µM (active) | 0.0118 µM (active) | 5.9 µM (active) |
| CC(=O)Oc1cc2c(s1)CCN(C(C(=O)C1CC1)c1ccccc1F)C2 (configuration not stated) | 43.8 | inactive | inactive | inactive | inactive | inactive | – | inactive | inactive | – | inactive | – | – | inactive | – | – | – | – | – | – |
| Cc1ccc(-n2[nH]c(C)c(N=Nc3cccc(-c4cccc(C(=O)O)c4)c3O)c2=O)cc1C | 128 | inactive | inactive | inactive | inactive | inactive | – | inactive | inactive | inactive | inactive | – | – | inactive | – | – | – | – | – | – |
| CCc1c2c(nc3ccc(OC(=O)N4CCC(N5CCCCC5)CC4)cc13)-c1cc3c(c(=O)n1C2)COC(=O)[C@]3(O)CC | 45.7 | inactive | inactive | inactive | – | – | – | – | – | – | inactive | 20 µM (active) | 28.2 µM (active) | inactive | – | – | 28.2 µM (active) | – | – | – |
| N=C(N)c1ccc(OCCCCCOc2ccc(C(=N)N)cc2)cc1 | 22.7 | inactive | inactive | inactive | inactive | inactive | – | inactive | inactive | – | inactive | – | – | inactive | – | – | – | – | – | – |
| CN(C)[C@@H]1C(=O)C(C(N)=O)=C(O)[C@@]2(O)C(=O)C3=C(O)c4c(O)ccc(Cl)c4[C@@H](O)[C@H]3C[C@@H]12 | 117 | inactive | inactive | inactive | inactive | – | – | – | inactive | – | inactive | – | 28.2 µM (active) | inactive | – | – | 28.2 µM (active) | – | – | – |
| CN(Cc1cnc2nc(N)nc(N)c2n1)c1ccc(C(=O)N[C@@H](CCC(=O)O)C(=O)O)cc1 | 38.5 | inactive | inactive | inactive | inactive | inactive | – | inactive | – | – | inactive | – | – | inactive | – | – | – | – | – | – |
| CC(=O)[C@]1(O)Cc2c(O)c3c(c(O)c2[C@@H](O[C@H]2C[C@H](N)[C@H](O)[C@H](C)O2)C1)C(=O)c1ccccc1C3=O | 27.8 | inactive | inactive | inactive | – | – | inactive | – | – | – | inactive | 14.1 µM (active) | 12.6 µM (active) | – | – | – | 12.6 µM (active) | – | – | – |
